Assay [1] can be described thus: optical density shifts of acrAB sulA E. coli – strain DRC41, OD650, 48 h, E. coli filamentation inducer project, primary screen (AID 1152).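 Also: E. coli MC1000 strain DRC41 lacking acrAB efflux pump and sulA.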 The note with it: higher = more signal, called active from +8 up or from −8 down.
A short description of assay [2]: probe aLefty1 binding on compound microarray – biochemical, small-molecule microarray, 635/667 nm fluorescence, primary screen (AID 1153).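 Also: score merges spot fluorescence with signal-to-noise ratio from the scanned slide images.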 The note with it: higher = more signal.
The nature of assay [3]: plasmodial surface anion channel blockers, osmotic lysis – cell-based, P. falciparum Indochina, OD700, 1 h, primary screen (AID 1154). The note with it: P. falciparum Indochina infected RBC osmotic lysis, higher = more signal, called active from +8 up or from −8 down.
Assay [4] is described as follows: plasmodial surface anion channel blockers, osmotic lysis – cell-based, P. falciparum Indochina, OD700, 2 h, primary screen (AID 1155).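 Also: lysis reports solute entry through the parasite surface anion channel PSAC.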 The note with it: P. falciparum Indochina infected erythrocytes, higher = more signal, called active from +8 up or from −8 down.
Assay [5] is described as follows: changes in parasitized red cell lysis, either direction – P. falciparum Indochina, OD700, 3 h, PSAC antagonist project, primary screen (AID 1156). To be noted: P. falciparum-infected erythrocytes, osmotic lysis, higher = more signal, called active from +8 up or from −8 down.
The nature of assay [6]: plasmodial surface anion channel blockers, osmotic lysis – cell-based, P. falciparum Indochina, OD700, 18 h, primary screen (AID 1157). To be noted: P. falciparum Indochina infected erythrocytes, osmotic lysis OD700, 18 h; higher = more signal, called active from +8 up or from −8 down.
Assay [7] can be described thus: S6 kinase pathway phospho-S6 level changes – cell-based, A549, cytoblot, luminescence, serum-stimulated, primary screen (AID 1158).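 Also: serum-stimulated A549 lung adenocarcinoma cells; signal is phosphorylated S6 detected by cytoblot immunostaining with HRP secondary.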 To be noted: 5 h, higher = more signal.
The target of assay [8] is NADPH oxidase 2 (Homo sapiens) (UniProt P04839). Kind of assay: compounds shifting NOX2 Amplex Red fluorescence – cell-based, HEK293-NOX2, PMA-stimulated, NOX inhibitor project, primary screen (AID 1159). Also: test concentration not given here. To be noted: 45 min, higher = more signal, called active from +8 up or from −8 down.
Chain of NADPH oxidase 2 (Homo sapiens) (P04839 whole entry, looked up): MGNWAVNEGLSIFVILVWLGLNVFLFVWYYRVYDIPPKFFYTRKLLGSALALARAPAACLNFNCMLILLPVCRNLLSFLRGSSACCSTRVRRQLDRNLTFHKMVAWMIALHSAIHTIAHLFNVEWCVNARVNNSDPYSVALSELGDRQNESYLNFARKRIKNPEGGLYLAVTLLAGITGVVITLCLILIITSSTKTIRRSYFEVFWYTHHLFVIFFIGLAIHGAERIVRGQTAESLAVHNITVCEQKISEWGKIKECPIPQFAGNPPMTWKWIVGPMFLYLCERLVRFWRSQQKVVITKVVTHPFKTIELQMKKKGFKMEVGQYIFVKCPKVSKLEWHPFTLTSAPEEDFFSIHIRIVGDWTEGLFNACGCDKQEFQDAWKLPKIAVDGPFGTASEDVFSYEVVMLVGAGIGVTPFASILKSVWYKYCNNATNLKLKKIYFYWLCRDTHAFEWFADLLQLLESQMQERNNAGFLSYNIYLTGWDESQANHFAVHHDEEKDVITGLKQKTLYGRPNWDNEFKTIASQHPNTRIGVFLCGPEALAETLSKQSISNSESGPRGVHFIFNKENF
In assay [9] the target is NADPH oxidase 4 (Homo sapiens) (UniProt Q9NPH5). Kind of assay: compounds shifting NOX4 Amplex Red fluorescence – cell-based, HEK293-NOX4, tetracycline-induced, NOX inhibitor project, primary screen (AID 1160). The note with it: HEK293-NOX4, Amplex Red H2O2 fluorescence, 45 min; higher = more signal, called active from +8 up or from −8 down.
Chain of NADPH oxidase 4 (Homo sapiens) (Q9NPH5 whole entry, looked up): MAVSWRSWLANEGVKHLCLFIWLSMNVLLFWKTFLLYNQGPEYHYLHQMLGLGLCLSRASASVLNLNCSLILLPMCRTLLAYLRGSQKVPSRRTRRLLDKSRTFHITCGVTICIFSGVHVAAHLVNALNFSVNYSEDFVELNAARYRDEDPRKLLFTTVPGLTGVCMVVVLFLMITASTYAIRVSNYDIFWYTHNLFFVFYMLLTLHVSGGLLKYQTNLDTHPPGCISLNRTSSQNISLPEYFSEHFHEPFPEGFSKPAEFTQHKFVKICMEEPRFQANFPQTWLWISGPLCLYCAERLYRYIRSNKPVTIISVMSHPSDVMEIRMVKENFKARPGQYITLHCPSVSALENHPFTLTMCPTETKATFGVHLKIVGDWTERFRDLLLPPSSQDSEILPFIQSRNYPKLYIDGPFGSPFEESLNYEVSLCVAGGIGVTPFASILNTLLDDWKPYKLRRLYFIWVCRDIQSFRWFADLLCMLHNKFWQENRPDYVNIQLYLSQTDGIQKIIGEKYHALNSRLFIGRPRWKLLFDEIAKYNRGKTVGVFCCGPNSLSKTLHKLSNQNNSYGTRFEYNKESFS
The target in assay [10] is NADPH oxidase 5 (Homo sapiens) (UniProt Q96PH1). Kind of assay: compounds shifting NOX5 Amplex Red fluorescence – cell-based, HEK293-NOX5, NOX inhibitor project, primary screen (AID 1161). The note with it: HEK293-NOX5, ionomycin, 45 min, higher = more signal.
Chain of NADPH oxidase 5 (Homo sapiens) (Q96PH1 whole entry, looked up): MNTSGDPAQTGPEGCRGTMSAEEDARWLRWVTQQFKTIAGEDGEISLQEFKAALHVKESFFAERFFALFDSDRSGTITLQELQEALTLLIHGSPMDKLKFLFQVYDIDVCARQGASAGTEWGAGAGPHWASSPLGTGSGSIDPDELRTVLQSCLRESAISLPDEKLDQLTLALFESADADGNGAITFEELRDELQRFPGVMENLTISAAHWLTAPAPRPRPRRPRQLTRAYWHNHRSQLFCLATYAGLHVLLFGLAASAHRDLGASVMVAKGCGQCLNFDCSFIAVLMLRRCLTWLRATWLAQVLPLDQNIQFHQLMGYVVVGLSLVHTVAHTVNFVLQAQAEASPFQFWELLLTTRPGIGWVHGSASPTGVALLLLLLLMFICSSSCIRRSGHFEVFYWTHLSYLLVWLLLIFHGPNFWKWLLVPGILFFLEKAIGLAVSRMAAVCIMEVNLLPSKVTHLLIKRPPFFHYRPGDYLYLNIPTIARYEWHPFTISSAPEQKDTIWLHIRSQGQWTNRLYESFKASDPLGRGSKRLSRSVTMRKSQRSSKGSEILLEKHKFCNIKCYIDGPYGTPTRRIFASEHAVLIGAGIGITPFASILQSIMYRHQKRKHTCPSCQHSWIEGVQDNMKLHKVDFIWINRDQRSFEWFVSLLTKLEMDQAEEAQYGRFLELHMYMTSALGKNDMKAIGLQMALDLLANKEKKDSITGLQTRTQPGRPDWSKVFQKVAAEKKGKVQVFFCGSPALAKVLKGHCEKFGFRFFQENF
Assay [11] can be described thus: compound effects on lung adenocarcinoma cell viability – A549, calcein-AM fluorescence, 48 h, basal, profiling panel (AID 1162). Also: test concentration not given here. To be noted: higher = more signal.
A short description of assay [12]: compound effects on differentiated 3T3-L1 adipocyte viability – cell-based, 3T3-L1 adipocytes, calcein-AM fluorescence, 48 h, basal, profiling panel (AID 1163). Also: test concentration not given here. The note with it: 3T3-L1 adipocytes viability, higher = more signal.
Assay [13] is described as follows: compound effects on hepatocellular carcinoma cell viability – HepG2, calcein-AM fluorescence, 48 h, basal, profiling panel (AID 1164). Also: test concentration not given here. The note with it: higher = more signal.
Assay [14] in a line: compound effects on multiple myeloma cell viability – MM1S, calcein-AM fluorescence, 48 h, basal, profiling panel (AID 1165).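 Also: viability of MM1S multiple myeloma cells under basal unstimulated conditions; test concentration not given here.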 To be noted: higher = more signal.
Assay [15] is described as follows: calcein-AM signal in unstimulated myeloma cells – cell-based, calcein-AM fluorescence, 48 h, PK04 Diversity Set, profiling panel (AID 1166).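 Also: cells grown under basal conditions without added stimulus; test concentration not given here.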 To be noted: RPMI8226 myeloma viability, higher = more signal.
Assay [16] in a line: JC-1 mitochondrial signal, unstimulated HepG2 cells – cell-based, JC-1 fluorescence, 24 h, 100 nL compound, profiling panel (AID 1167). Also: test concentration not given here. The note with it: HepG2 mitochondrial potential, higher = more signal.
A short description of assay [17]: JC-1 mitochondrial signal, unstimulated adipocytes – cell-based, JC-1 fluorescence, 3T3-L1 adipocytes, 24 h, 100 nL compound, profiling panel (AID 1168). Also: test concentration not given here. The note with it: JC-1 mitochondrial fluorescence, higher = more signal, called active from +8 up or from −8 down.
The nature of assay [18]: JC-1 mitochondrial signal, unstimulated myeloma cells – cell-based, JC-1 fluorescence, RPMI8226, 24 h, 100 nL compound, profiling panel (AID 1169). Also: test concentration not given here. The note with it: JC-1 mitochondrial potential fluorescence, higher = more signal.
A short description of assay [19]: JC-1 mitochondrial signal, unstimulated MM1S myeloma – cell-based, JC-1 fluorescence, 24 h, 100 nL compound, profiling panel (AID 1170). Also: test concentration not given here. To be noted: MM1S mitochondrial potential, higher = more signal.
Assay [20] in a line: resazurin metabolic signal in A549 cells – cell-based, resazurin fluorescence, 24 h, PK04 Diversity Set, profiling panel (AID 1171). Also: test concentration not given here. To be noted: A549 viability, higher = more signal, called active from +8 up or from −8 down.

Calls of active or inactive are those of the source.

On to `CCS[C@H]1[C@@H](C(=O)O)[C@H](c2ccc(C)cc2)N(S(=O)(=O)c2ccc(C)cc2)[C@@H]1CC`, for which the z-score in [1] is 0.409 (inactive); in assay [3] it was 1.56 (inactive); in assay [4], 1.02 (inactive); in assay [5], -0.129 (inactive); in [6], 0.831 (inactive); in assay [7] it was -0.0726. Besides, the z-score in assay [8] is 0.983 (inactive); in [9] it was -0.149 (inactive); in [10], 0.271; in assay [11], -0.408; in assay [12] it was -0.507; in [13] it was 1.36. The z-score in assay [14] is 0.412; in assay [15], 0.458; in assay [16], 0.922; in assay [17] it was 0.337 (inactive); in [18], 0.551; in assay [19], -1.88. Also, in assay [20], the z-score was -0.545 (inactive). The compound further had a composite z-score in assay [2] of 0.157.

As for `O=C(CS)NCCCCCCNC(=O)[C@@H]1C[C@@H]2C(=O)N[C@@H](Cc3ccccc3)C(=O)N2[C@@H]1c1cccc(OCCO)c1`, the z-score in [1] was -0.92 (inactive); in assay [3], 4.39 (inactive); in assay [4] it was 0.198 (inactive); in assay [5], 0.839 (inactive); in [6] it was 0.0799 (inactive); in [7], -0.775. Besides, the z-score is 1.75 (inactive) in assay [8]; 0.728 (inactive) in assay [9]; -0.131 in assay [10]; -0.55 in [11]; 0.363 in assay [12]; 0.371 in assay [13]. Further, the z-score was -0.204 in assay [14]; 0.537 in assay [15]; -1.28 in [16]; 0.476 (inactive) in assay [17]; 0.198 in assay [18]; -0.143 in assay [19]. In addition, the z-score in assay [20] was -0.436 (inactive). In [2], the composite z-score was -0.073.

Consider `C=C[C@H](OC)[C@@H](OC(=O)Nc1ccc(OC)cc1)c1ccc(O)c(F)c1`, for which the z-score in assay [1] is 0.496 (inactive); in assay [3] it was 4.19 (inactive); in assay [4] it was 0.484 (inactive); in [5], -0.433 (inactive); in assay [6], 0.253 (inactive); in assay [7] it was -0.102. In addition, the z-score in assay [8] is -1.5 (inactive); in [9] it was 1.1 (inactive); in assay [10] it was 5.13; in [11], -0.766; in assay [12] it was -0.501; in [13], -0.322. Also, the z-score in assay [14] is -2.06; in [15] it was -2.88; in [16], -2.39; in assay [17], 0.313 (inactive); in assay [18], -0.538; in assay [19] it was -0.933. Also, the z-score in [20] was -0.596 (inactive). Also, the composite z-score in [2] was determined as 0.0921.

In the case of `C=CCN1C(=O)[C@@]2(CC=C)N=C(c3ccc(OCCCO)cc3)O[C@H]2c2ccccc21`, the z-score was 1.92 (inactive) in assay [1]; 34.5 (active) in [3]; 30.9 (active) in assay [4]; 3.11 (inactive) in [5]; 9.88 (active) in [6]; 1.63 in assay [7]. Besides, the z-score was -2.21 (inactive) in assay [8]; 0.796 (inactive) in assay [9]; -0.809 in assay [10]; 0.248 in assay [11]; 1.68 in [12]; -0.515 in assay [13]. Moreover, the z-score in assay [14] was -3.41; in assay [15], -3.72; in [16], 1.62; in [17], 2.61 (inactive); in assay [18], -1.02; in [19] it was -2.1. Also, the z-score in assay [20] was -2.08 (inactive). For the same compound, the composite z-score in [2] was found to be 0.547.

As for `COc1ccc([C@H]2OC[C@@H]3C[C@@H](Cc4ccccc4)C(=O)N32)cc1`, the z-score was -0.783 (inactive) in [1]; 2.1 (inactive) in assay [3]; 0.0371 (inactive) in [4]; -0.59 (inactive) in assay [5]; 0.308 (inactive) in assay [6]; -0.597 in assay [7]. The z-score was 1.25 (inactive) in assay [8]; 0.524 (inactive) in [9]; -0.604 in assay [10]; -0.706 in [11]; 0.0138 in assay [12]; 0.305 in assay [13]. Also, the z-score was -2.13 in assay [14]; 0.215 in [15]; -0.478 in assay [16]; -0.0784 (inactive) in assay [17]; 0.183 in assay [18]; -0.0676 in assay [19]. Besides, the z-score in assay [20] was 0.194 (inactive). The composite z-score in [2] turned out to be 0.25.

The values are drawn from PubChem BioAssay.
